PubChem BioAssay (Tox21)
Where “and” joins values, the source holds several entries; their conditions need not be identical. Equal values may be shown once. Inconclusive results are not listed. Some structures have more than one record in an assay (separate samples or runs), and their calls can disagree. Calls of active or inactive are those of the source. Unless noted, calls come from the whole dose curve.

Experiments:
[1] = qHTS assay to identify small molecule antagonists of the vitamin D receptor (VDR) signaling pathway - cell viability counter screen (AID 743225; active = well fitted curve in the direction sought with a large enough effect in the repeat runs; an effect the other way counts as inactive or inconclusive; note: nearly all actives have a fitted effect of over 50% in size; note: potency is the fitted concentration of half-maximal effect); settings: VDR-bla HEK293T viability, CellTiter-Glo luminescence, 16 h; series mostly up to 61 µM
How it was run: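 VDR-UAS-bla HEK 293T cells were plated and incubated 4 h at 37C, then dosed with compound plus 3 nM (final) 1-alpha,25-dihydroxyvitamin D3 for 16 h. After the 2 h beta-lactamase read, viability in the same wells was read as CellTiter-Glo luminescence after 30 min at room temperature.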

[2] = qHTS assay to identify small molecule agonists of the NFkB signaling pathway - cell viability counter screen (AID 1159515); settings: NFkB-bla ME-180 viability, CellTiter-Glo luminescence, 5 h; series mostly up to 61 µM; note: nearly all actives have a fitted effect of over 55% in size; note: potency is the fitted concentration of half-maximal effect
How it was run: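 Luminescence from CellTiter-Glo (30 min, room temperature) gives viability, measured in the same wells as the beta-lactamase reporter read. Cells were NFkB-bla ME-180, 2,000 per well, treated 5 hr with compounds.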

[3] = qHTS assay to identify small molecule agonists of the endoplasmic reticulum stress response signaling pathway (AID 1159516; active = well fitted activation curve with a large enough effect in the signal ratio in the repeat runs, not every such curve was filed as active; the % refers to the signal ratio; note: potency is the fitted concentration of half-maximal effect); settings: ESRE-bla HeLa, ER stress beta-lactamase reporter, 5 h; series mostly up to 61 µM
How it was run: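 Read-out is beta-lactamase cleavage of a FRET substrate (405 nm excitation; 460 and 530 nm emissions) in ESRE-bla HeLa cells after a 5 hr compound exposure at 37 C. Substrate incubation ran 2 hr at room temperature.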

[4] = qHTS assay to identify small molecule agonists of the endoplasmic reticulum stress response signaling pathway - cell viability counter screen (AID 1159517); settings: ESRE-bla HeLa viability, CellTiter-Glo luminescence, 5 h; series mostly up to 61 µM; note: nearly all actives have a fitted effect of over 50% in size; note: potency is the fitted concentration of half-maximal effect
How it was run: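 Luminescence readout: CellTiter-Glo, 30 min RT, same wells as the ESRE-bla reporter read. HeLa ESRE-bla, 1,500 cells/well, o/n 37 C; cpd 5 hr 37 C/5% CO2.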

[5] = qHTS assay to identify small molecule antagonists of the retinoid-related orphan receptor gamma (ROR-gamma) signaling pathway - cell viability counter screen (AID 1159520; active = well fitted curve in the direction sought with a large enough effect in the repeat runs; an effect the other way counts as inactive or inconclusive; note: nearly all actives have a fitted effect of over 50% in size; note: potency is the fitted concentration of half-maximal effect); settings: Tet-on RORgamma CHO cells viability, ATP luminescence, 16 h; series mostly up to 92.4 µM
How it was run: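 Tet-on ROR gamma CHO cells (1,000/well) were plated 4 hr, given compounds in DMSO for 2 hr at 37 C, then induced with 1 uM final doxycycline for 16 hr. Viability was read as ATP by CellTiter-Glo luminescence after 30 min.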

[6] = molecular target: Nuclear receptor ROR-gamma (Homo sapiens) (UniProt P51449); assay: qHTS assay to identify small molecule antagonists of the retinoid-related orphan receptor gamma (ROR-gamma) signaling pathway (AID 1159521; active = well fitted curve in the direction sought with a large enough effect in the repeat runs; an effect the other way counts as inactive or inconclusive; note: nearly all actives have a fitted effect of over 50% in size; note: potency is the fitted concentration of half-maximal effect); settings: Tet-on RORgamma CHO cells, RORE-luciferase, 16 h; series mostly up to 92.4 µM
How it was run: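 Tet-on ROR-gamma CHO cells with ROR response element-luciferase reporter; compounds added 2 hr before 1 uM doxycycline induction, then 16 hr at 37 C. Antagonism scored as decreased ONE-Glo luminescence.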

[7] = qHTS assay to identify small molecule agonists of the AP-1 signaling pathway - cell viability counter screen (AID 1159525); settings: ME-180 AP-1-bla cells viability, ATP luminescence, 5 h; series mostly up to 76.8 µM; note: nearly all actives have a fitted effect of over 55% in size; note: potency is the fitted concentration of half-maximal effect
How it was run: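 ME-180 AP-1-bla, 2500 cells/well, Opti-MEM + 0.5% dialyzed FBS; overnight 37 °C; cpd 15-pt titration, 5 h 37 °C; CellTiter-Glo 30 min RT; luminescence read; normalised to TOAB and DMSO controls.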

[8] = qHTS assay to identify small molecule agonists of the AP-1 signaling pathway (AID 1159526); settings: ME-180 (cervical carcinoma) AP-1-bla reporter, beta-lactamase FRET ratio, 5 h; series mostly up to 76.8 µM
[9] = molecular target: Retinoic acid receptor RXR-alpha (Homo sapiens) (UniProt P19793); assay: qHTS assay to identify small molecule agonists of the RXR signaling pathway (AID 1159527); settings: HEK293T RXRa-UAS-bla, beta-lactamase ratio, 16 h; series mostly up to 76.8 µM; note: nearly all actives have a fitted effect of over 35% in size; note: potency is the fitted concentration of half-maximal effect
Sequence of Retinoic acid receptor RXR-alpha (Homo sapiens) (P19793 whole entry, looked up): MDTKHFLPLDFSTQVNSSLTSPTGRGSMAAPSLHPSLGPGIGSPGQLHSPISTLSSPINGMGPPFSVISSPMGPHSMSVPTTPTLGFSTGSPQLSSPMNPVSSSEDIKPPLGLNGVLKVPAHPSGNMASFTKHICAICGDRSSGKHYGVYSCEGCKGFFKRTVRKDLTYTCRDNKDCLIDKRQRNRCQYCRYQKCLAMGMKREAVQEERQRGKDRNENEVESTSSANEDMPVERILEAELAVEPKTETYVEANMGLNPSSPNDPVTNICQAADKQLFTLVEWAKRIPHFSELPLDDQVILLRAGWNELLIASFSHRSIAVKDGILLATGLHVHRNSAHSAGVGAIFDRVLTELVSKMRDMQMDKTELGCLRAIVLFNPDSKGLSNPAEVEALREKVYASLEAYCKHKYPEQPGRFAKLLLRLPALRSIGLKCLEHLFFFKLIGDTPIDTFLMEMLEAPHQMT
How it was run: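 GeneBLAzer RXR-alpha-UAS-bla HEK 293T cells in 2% charcoal-stripped FBS medium were exposed to compounds for 16 hr at 37 C in agonist mode. Beta-lactamase reporter read as 460/530 nm FRET ratio after 2 hr substrate loading.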

[10] = qHTS assay to identify small molecule agonists of the RXR signaling pathway - cell viability counter screen (AID 1159529; active = well fitted curve in the direction sought with a large enough effect in the repeat runs; an effect the other way counts as inactive or inconclusive; note: nearly all actives have a fitted effect of over 50% in size; note: potency is the fitted concentration of half-maximal effect); settings: RXR-alpha-bla HEK293T viability, CellTiter-Glo, 16 h; series mostly up to 76.8 µM
How it was run: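 RXR-alpha-UAS-bla HEK 293T cells in medium with 2% charcoal-stripped FBS were pre-incubated 5 hr, then compound-treated 16 hr at 37 C. Viability was read by CellTiter-Glo luminescence in the same wells as the beta-lactamase assay, with tetraoctyl ammonium bromide as positive control.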

Measured: Potency

CN1CC[C@]23c4c5ccc(O)c4O[C@H]2[C@@H](O)C=C[C@H]3[C@H]1C5
inactive: [1] | [2] | [3] | [4] | [5] | [6] | [7] | [8] | [9] | [10]

O=C(O)C(O)C(O)C(=O)O (configuration not stated)
inactive: [1] | [2] | [3] | [4] | [5] | [6] | [7] | [8] | [9] | [10]

C[C@H]1O[C@H](OC2[C@@H](O)[C@@H](O)C(O)[C@H](O)[C@H]2O)[C@@H](N)C[C@@H]1N=C(N)C(=O)O (some centres not stated)
inactive: [1] | [2] | [3] | [4] | [5] | [6] | [7] | [8] | [9] | [10]

CC(=O)NNc1ccccc1
inactive: [2] | [3] | [4] | [5] | [6] | [7] | [8] | [10]

CC(C)(C)c1ccc(CCOc2ncnc3ccccc23)cc1
inactive: [1] | [2] | [3] | [4] | [5] | [6] | [7] | [8] | [9]

OCCCl
active: [9] 19.5 µM
inactive: [1] | [2] | [3] | [4] | [5] | [6] | [7] | [8] | [10]

Clc1ccc2ccccc2c1
inactive: [1] | [2] | [3] | [4] | [5] | [6] | [7] | [8] | [9]

CC(C)c1ccc(OP(=O)(Oc2ccc(C(C)C)cc2)Oc2ccc(C(C)C)cc2)cc1
inactive: [3] | [5] | [7] | [8]
active: [2] 30.9 µM | [4] 9.77 µM | [6] 27.5 µM and 30.6 µM | [10] 19.6 µM and 19.5 µM

N#CC(C#N)=Cc1ccc(O)c(O)c1
inactive: [1] | [2] | [3] | [4] | [5] | [6] | [7] | [8] | [9] | [10]

FC(F)OC(F)(F)C(F)Cl (configuration not stated)
inactive: [1] | [2] | [3] | [4] | [5] | [6] | [7] | [8] | [9] | [10]

c1ccc2c(c1)-c1cccc3cccc-2c13
inactive: [1] | [2] | [4] | [5] | [6] | [7] | [8] | [9]
active: [3] 49 µM

C[N+]1(CCC(C(N)=O)(c2ccccc2)c2ccccc2)CCCCC1
inactive: [1] | [2] | [3] | [4] | [5] | [6] | [7] | [8] | [9] | [10]

CC(O)CN1CCN(CC(=O)[O-])CCN(CC(=O)[O-])CCN(CC(=O)[O-])CC1.[Gd+3] (configuration not stated)
inactive: [1] | [2] | [3] | [4] | [5] | [6] | [7] | [8] | [9] | [10]

CC(C)c1ccc(NC(=O)N(C)C)cc1
inactive: [1] | [2] | [3] | [4] | [5] | [6] | [7] | [8] | [9] | [10]

CCCC(C)(COC(N)=O)COC(=O)NC(C)C (configuration not stated)
inactive: [1] | [2] | [3] | [4] | [5] | [6] | [7] | [8] | [9] | [10]

CCCCCCCCCCCCN(C)C
inactive: [1] | [2] | [3] | [4] | [5] | [6] | [7] | [8] | [9] | [10]

CCCCCCCCCCCCCCCl
inactive: [1] | [2] | [3] | [5] | [6] | [7] | [8] | [9] | [10]

CCCCCCCCCCCC[N+](C)(C)CCOc1ccccc1
active: [1] 21.9 µM and 21.3 µM | [5] 61.1 µM | [6] 27.3 µM | [7] 49 µM and 23.9 µM | [10] 8.71 µM and 12 µM
13.8 µM (active) and inactive: [2]

CN1C[C@H](C(=O)N[C@]2(C)O[C@@]3(O)[C@@H]4CCCN4C(=O)[C@H](Cc4ccccc4)N3C2=O)C=C2c3cccc4[nH]cc(c34)C[C@H]21
active: [10] 22 µM
inactive: [1] | [2] | [4] | [5] | [7] | [8] | [9]
54.7 µM (active) and inactive: [6]
